# Assay outcomes as filed in PubChem.
# The entries come from a sample that favours hits as a whole.
# HT1080NT lethal: kills 2HG-producing HT-1080-NT fibrosarcoma cells. HT-1080-NT fibrosarcoma viability, CellTiter-Glo ATP luminescence, 48 h. Potency, µM (doses to about 46.1 µM), inactives show at the top dose activity, negative = less viability, hits mostly cytotoxic. 360,000 tested, 1.6% active. AID 686970;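 note: NT is the 2HG producing partner of a matched IDH1 knockdown line; potency is the fitted concentration of half-maximal effect; 0% = DMSO-treated cells and -100% = media-only wells without cells; nearly all actives have a fitted effect of over 55% in size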
#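 Viability of the 2HG-overproducing fibrosarcoma line after 48 hours of compound exposure at 37 degrees C was determined by luminescence with CellTiter-Glo, and concentration-effect curves were then fitted and categorized.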
# IL-1B inflam inh: blocks inflammasome-driven IL-1 beta release. activity change, % at 57.5 µM. THP-1 LPS/ATP IL-1B secretion, AlphaLISA, 16 h; stronger effect = lower value. 360,000 tested, 4.7% active; in the data active = activity change below about -50%; inconclusive = mostly about -30% to -49%
#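 THP-1 cells pretreated 1 hr with compounds (up to 57.5 uM final), then stimulated with LPS (250 ng/mL final) plus ATP (1.25 mM final); secreted IL-1B measured by AlphaLISA after 16 hr, decreased signal indicating inhibition.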
# DT40 TDP1 no CPT: qHTS for Inhibitors of human tyrosyl-DNA phosphodiesterase 1 (TDP1): qHTS in cells in absence of CPT | DT40 Tdp1-/- hTDP1 cells, no CPT, ATP luminescence, 48 h | Potency, µM (highest dose often 46.2 µM), inactives show at the highest dose activity change, negative = growth inhibition, most hits filed as inhibitors | 420,000 tested, 15% active | AID 686978, 2013; note: potency is the fitted concentration of half-maximal effect; nearly all actives have a fitted effect of over 55% in size
#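 Luminescent ATP content (CellTiter-Glo) served as the growth readout. Knockout chicken DT40 cells expressing human TDP1 were exposed to compounds without camptothecin for a minimum 48 hr at 37 °C.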
# ALOX12 inh: ALOX12 (human) lipoxygenase inhibition. P18054. purified 12hLO, xylenol orange hydroperoxide absorbance. Potency, µM (series often up to 108 µM), for inactives: at the highest dose activity change, negative = inhibition, usual class: inhibitors. 580,000 tested, 1.1% active; note: potency is the fitted concentration of half-maximal effect
# Target sequence (P18054 whole entry, looked up): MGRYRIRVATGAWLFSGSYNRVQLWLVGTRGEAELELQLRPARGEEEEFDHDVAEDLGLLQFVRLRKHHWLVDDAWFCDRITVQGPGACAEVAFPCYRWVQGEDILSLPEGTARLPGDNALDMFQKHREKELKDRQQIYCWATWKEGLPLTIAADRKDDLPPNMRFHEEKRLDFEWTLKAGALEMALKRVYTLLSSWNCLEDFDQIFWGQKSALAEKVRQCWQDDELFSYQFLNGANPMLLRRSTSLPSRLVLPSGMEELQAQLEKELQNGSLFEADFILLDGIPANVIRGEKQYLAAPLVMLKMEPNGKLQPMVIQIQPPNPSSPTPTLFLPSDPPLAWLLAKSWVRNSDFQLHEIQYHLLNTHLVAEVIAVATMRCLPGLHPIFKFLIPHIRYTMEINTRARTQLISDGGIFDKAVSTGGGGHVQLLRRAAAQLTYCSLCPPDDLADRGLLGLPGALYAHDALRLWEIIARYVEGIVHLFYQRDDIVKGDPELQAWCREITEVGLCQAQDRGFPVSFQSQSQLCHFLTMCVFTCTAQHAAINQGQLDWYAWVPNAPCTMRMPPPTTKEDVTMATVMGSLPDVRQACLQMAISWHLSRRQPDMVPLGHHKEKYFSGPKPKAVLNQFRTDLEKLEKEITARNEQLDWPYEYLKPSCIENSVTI
#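 Purified human 12hLO (150 nM final) in 25 mM Hepes, 0.01% Triton X-100, pH 7.0 was preincubated 15 min at room temperature with compound. Then 40 uM arachidonic acid was added, 30 min. Hydroperoxide was read by Fe-XO absorbance ratio 573/405 nm.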
# HT1080 IDH1KD tx: HT-1080 IDH1 knockdown cell toxicity (counter line) | HT-1080 IDH1 knockdown viability, ATP luminescence, 48 h | Potency, µM (titrated, usually from 46.1 µM), for the others: at the top dose activity, negative = toxicity, usual class: cytotoxic | 360,000 tested, 2% active;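 note: potency is the fitted concentration of half-maximal effect; 0% = DMSO wells and -100% = cell-free medium wells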
#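 Using the IDH1-knockdown HT-1080 line run in the same batch and compound series as the NT line, viability after 48 h at 37 °C was determined by CellTiter-Glo luminescence and expressed as % activity.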
# DT40 TDP1 CPT: growth inhibition of DT40 Tdp1-/-;hTDP1 cells with camptothecin (screen for TDP1 inhibitors) | chicken DT40 Tdp1-/-;hTDP1 cells + 20 nM CPT, ATP luminescence, 48 h | Potency, µM (highest dose often 46.2 µM), without a hit: at the top dose activity change, negative = growth inhibition, most hits filed as inhibitors | 420,000 tested, 12% active; note: potency is the fitted concentration of half-maximal effect; nearly all actives have a fitted effect of over 55% in size
#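 Cell growth measured by CellTiter-Glo luminescence after a minimum 48 h, 37 C compound exposure with 20 nM CPT in Tdp1-knockout DT40 cells stably expressing hTDP1, seeded 400/well; qHTS titration format.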
# Starred values were filed as active, the others as inactive; i = inactive; u = inconclusive; x = not tested or not shown; [ ] = another dose, or the depositor's remark. Unless noted, calls come from the whole dose curve; as a rule, active = well fitted curve in the direction sought with a large enough effect; inconclusive = small, poorly fitted or top-dose-only effect, or another doubt; inactive = no such curve, though single readings can be large; an effect the other way counts as inactive or inconclusive. Unless noted, % is set by controls: 0 for no effect and ±100 for the full control effect.
SMILES,HT1080NT lethal,IL-1B inflam inh,DT40 TDP1 no CPT,ALOX12 inh,HT1080 IDH1KD tx,DT40 TDP1 CPT
CCN(CC(=O)NC(=O)NCc1ccco1)Cc1nc2ccccc2c(=O)[nH]1,-3.0%,6.8,4.61µM*,24.9%,-2.7%,4.61µM*
COc1cc(NS(=O)(=O)c2ccc(C)cc2C)cc(OC)c1OC,-27.1%,24.4,6.51µM*,-21.4%,-39.0%,6.51µM*
CCOCC(=O)N1CCCC(c2cc(N3CCOCC3)nc(C)n2)C1 (configuration not stated),x,x,x,-6.2%,x,x
CCC(CC)C(=O)N(C)c1c(C)nc2c(OCCOc3ccccc3)cccn12,-5.3%,0.0,13µM*,8.2%,6.8%,23.1µM*
C=CCn1cc(C(=O)c2cc(Br)ccc2O)cc(C#N)c1=O,-18.1%,-9.3,u,u,-0.3%,18.4µM*
COC(=O)c1ccc(NC(=O)c2cccc(N3C(=O)C4C5C=CC(C6CC56)C4C3=O)c2)cc1 (configuration not stated),-2.1%,i,7.31µM*,0.0%,-0.5%,8.2µM*
O=c1[nH][nH]c2c1C(C1CCCCC1)OC(C1CCCCC1)C2 (configuration not stated),16.6%,-1.8,u,-0.2%,0.5%,u
COc1ccccc1NC(=S)N(CCN1CCOCC1)Cc1ccccc1F,1.4%,-10.0,u,9.1%,-4.3%,-0.9%
CCCN(CCC)Cc1nc2c(c(=O)[nH]1)C1(CCCC1)Cc1ccccc1-2,x,x,x,35.1%,x,x
Cc1nc(N(C)C)ncc1C(=O)NCc1ccc(Cl)cc1,x,x,x,39.2%,x,x
CC(=O)OCC1=C(C(=O)O)N2C(=O)C(NC(=O)c3ccc(COc4c(C)cccc4Cl)o3)C2SC1 (configuration not stated),4.4%,-8.8,-0.6%,u,0.0%,-3.1%
COC(=O)c1[nH]c2ccc(F)cc2c1C=O,x,x,x,-28.3%,x,x
O=C1NC[C@H](c2ccccc2)OC(=O)[C@@H](Cc2ccc(F)cc2)CC/C=C/C[C@H]1CC(=O)N(CCO)Cc1ccccc1,23.1µM*,-2.4,11.6µM*,u,x,13µM*
Cc1ccc(/C=C/C(=O)OC(C)C(=O)NC2CCCCC2C)o1 (configuration not stated),0.7%,9.0,u,u,3.0%,-19.3%
COc1ccccc1-c1noc2nc(OCc3ccc(F)cc3)ccc12,x,x,x,10.6%,x,x
O=C(Nc1ccncc1)c1ccc(C(=O)Nc2ccncc2)cc1,10.2%,9.0,-27.8%,14.0%,3.4%,-27.7%
COc1ccc2c(c1)CCc1c-2n[nH]c1C(=O)NCCC(C)C,3.6%,-60.3*,u,20.7%,u,u
Cn1cccc1Cc1nnc(SCC(=O)Nc2nccs2)n1CCc1ccccc1,-16.1%,u,u,182.5%,-14.0%,20.6µM*
OCC1(Cc2ccccc2)CCN(C2CCN(c3ccccc3F)CC2)CC1,-13.2%,-85.1*,23.1µM*,-21.7%,1.8%,u
COC(=O)c1ccc2nc(CO[C@H]3CN(C4CCOCC4)C[C@H]3F)[nH]c2c1,x,x,x,34.7%[176 µM],x,x
COc1ccc(OCCNC(=O)C2(C)CCN2Cc2ccc(SC)cc2)cc1 (configuration not stated),-24.5%,-9.5,16.4µM*,u,-11.7%,u
CC(=O)N1CCC(N[C@@H]2CO[C@H](CNS(=O)(=O)c3ccc(C)cc3)[C@H]2O)CC1,x,x,x,3.0%[176 µM],x,x
CC(=O)c1cccc(-c2ccnc3c2CC(C(=O)NC(C)C)O3)c1 (configuration not stated),0.3%,43.4,6.7%,-0.5%,9.1%,9.2%
c1ccc(-c2nc(C3CC3)no2)c(OC2CN(Cc3ccncc3)C2)c1,x,x,x,55.0%,x,x
O=C(NCCc1ccc(Cl)cc1)c1cccn1-c1nnc(N2CCCCC2)s1,x,x,23.1µM*,u,x,u
SMILES,HT1080NT lethal,IL-1B inflam inh,DT40 TDP1 no CPT,ALOX12 inh,HT1080 IDH1KD tx,DT40 TDP1 CPT
COc1cccc(CNc2sc3c(c2C(=O)Nc2ccc(OC)cc2OC)CCC3)c1,x,x,20.6µM*,5.2%,x,13µM*
COc1ccc(C(=O)Oc2ccc(/C=C(\C#N)c3nc4ccccc4[nH]3)cc2)cc1,x,x,x,5.6%,x,x
CCC(C)NC(=O)C(Cc1ccccc1)n1cccc1 (configuration not stated),-9.3%,-15.9,-1.5%,20.4%,-0.2%,-16.8%
Cc1ccc(N2CCC3CC2c2cc(-c4ccc(C(F)(F)F)cc4)ccc23)cc1 (configuration not stated),0.0%,48.5,16.4µM*,0.3%,3.7%,u
COC(=O)C1CN(Cc2ccccc2)CCS(=O)(=O)N1Cc1ccc(C)cc1 (configuration not stated),x,x,x,28.0%,x,x
COCCN=C1NN=C(c2ccc(NC(C)=O)cc2)CS1,-19.1%,54.0,-20.2%,-1.9%,-17.8%,-1.5%
CC(=O)N1CCC(C(=O)Nc2cc(F)ccc2F)CC1,x,x,x,21.3%,x,x
O=C([C@@H]1C[C@H](Oc2ccccc2)CN1C(=O)Cc1cccc(F)c1)N1CCOCC1,x,x,x,10.6%,x,x
O=C(COc1ccccc1)Nc1ccc2n(c1=O)C[C@H]1C[C@@H]2CN(C(=O)c2cccnc2)C1,x,x,x,0.5%,x,x
Cc1ccc(CNC(=O)c2ccc(-c3ccc(N4CCCCC4)nc3)cc2)o1,x,x,x,12.1%,x,x
Clc1ccccc1-c1nccc(NCCN2CCOCC2)n1,x,x,15.9%,44.7µM*,x,-0.4%
O=C(CN1C(=O)NC(c2ccc(Cl)cc2)C2=C1COC2=O)Nc1cc(F)cc(F)c1 (configuration not stated),x,x,x,11.2µM*,x,x
COc1ccc(C(=O)NCc2nnc(SCC(=O)Nc3nc4ccc(C)cc4s3)o2)cc1OC,-8.2%,24.4,2.31µM*,-12.8%,-18.3%,4.11µM*
O=C(c1ccc(Cn2c(=O)[nH]c3ccccc3c2=O)cc1)N1CCN(c2ccc(Cl)cc2)CC1,u,-25.3,16.4µM*,3.0%,u,23.1µM*
O=C(Nc1ccccc1O)c1cc(S(=O)(=O)N2CCCC2)ccc1Cl,x,x,20.6µM*,u,x,u
Cc1cc(NC(=O)c2cc(-c3ccncc3)nc3ccccc23)ccc1Br,2.9%,-50.3*,u,-6.8%,-20.5%,23.1µM*
CN(C)C(=O)c1cccnc1OC1CCN(Cc2cccnc2)CC1,x,x,x,47.4%,x,x
COc1ccc(NC(=O)c2sc3nc(N4CCOCC4)c4c(c3c2N)CCCC4)cc1,22.1%,-3.9,-21.0%,u,15.2%,4.7%
O=C(N1CCN(c2ccccc2)CC1)C12CC3CC(CC(C3)C1)C2,-2.2%,5.7,u,3.1%,-4.5%,-18.2%
COc1ccccc1CCNC(=O)c1cc(-c2ccccn2)nc2ccccc12,-1.1%,20.0,u,19.9%,5.6%,u
